Among the data in PubChem BioAssay (NCATS) are Potency and outcome values, retold here.

Test [1] can be described thus: OV-KATE Cancer Cell Toxicity qHTS against the NCATS CANVASS Library (AID 1347345). In short, it runs like this:
(§1)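 Following a 4 h pre-incubation of 1000 seeded cells, compounds were pinned in an 11-pnt dilution series and left for 72 h; viability then came from CellTiter-Glo.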
On the technique in general: qHTS replaces the single test concentration by a dilution series.

Test [2] in a line: HPAF-II Cancer Cell Toxicity qHTS against the NCATS CANVASS Library (AID 1347346). Note: series mostly up to about 38 µM; nearly all actives have a fitted effect of over 55% in size. The method, boiled down: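 Cytotoxicity read-out was CellTiter-Glo luminescence after 72 h at 37 degrees C exposure of HPAF-II cells (1000/well) to compounds in an 11-point titration.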
The nature of test [3]: OV-SAHO Cancer Cell Toxicity qHTS against the NCATS CANVASS Library (AID 1347348). Note: series mostly up to about 38 µM; nearly all actives have a fitted effect of over 55% in size. In short, it runs like this: as §1
Test [4] can be described thus: U-118MG Cancer Cell Toxicity qHTS against the NCATS CANVASS Library (AID 1347351). The method, boiled down:
as §1

Test [5] can be described thus: HPAF-II 24hr Apoptosis Induction qHTS against the NCATS CANVASS Library (AID 1347356). In short, it runs like this:
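Caspase-Glo 3/7 luminescence, read after 15 min room-temperature development, measures apoptosis in HPAF-II cells treated 24 h at 37 degrees C with an 11-point concentration series; 500 cells/well; doxorubicin control.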

The nature of test [6]: HPAF-II 12hr Apoptosis Induction qHTS against the NCATS CANVASS Library (AID 1347358). The method, boiled down: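 Caspase-3/7 activation by DEVD-substrate luminescence (Caspase-Glo 3/7, 15 min, room temperature) after a 12-hour compound exposure in 11 concentrations, of HPAF-II pancreatic cells seeded at 500/well in DMEM with 10% FBS.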
Test [7] can be described thus: HEK293 24hr Apoptosis Induction qHTS against the NCATS CANVASS Library (AID 1347359). In short, it runs like this:
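HEK293 cells, 500 per well, exposed to an 11-point compound series for 24 hours at 37 degrees C. Caspase 3/7 activity read by Caspase-Glo luminescence (DEVD substrate) after 15 min at room temperature.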

Test [8] is described as follows: HPAF-II 18hr Apoptosis Induction qHTS against the NCATS CANVASS Library (AID 1347360). The method, boiled down:
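Apoptosis was scored as caspase-3/7 activity in HPAF-II pancreatic cancer cells treated 18 hours with an 11-point concentration series.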

Test [9] concerns the target Luciferin 4-monooxygenase (Photinus pyralis) (UniProt P08659). Briefly: Firefly luciferase counterscreen qHTS: Assay Interference Panel against the NCATS CANVASS Library (AID 1347363). Note: series mostly up to about 57 µM. The method, boiled down: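 Purified P. pyralis luciferase (0.04 ug/mL, 4x reagent) added to Tris-acetate buffer with 0.013 mM D-luciferin, 0.013 mM ATP and 13.3 mM Mg-acetate; compounds preincubated 15 min, then luminescence read after 5 min, RT.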
(A counterscreen serves to expose hits that act by an unwanted route or on another target.)

Test [10] in a line: qHTS for ATAD5 Agonist screened against the NCATS CANVASS Library (AID 1347367).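 Note: luciferase reporter driven by ATAD5 which rises upon DNA damage.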 The method, boiled down: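 Step one plated reporter cells and let them acclimate 5hr. Step two pinned compounds with MMS as positive and 0.46% DMSO as negative control. After 16hr incubation, fluorescence viability then luminescence were read.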
Test [11] can be described thus: MCF7 Cancer Cell Toxicity qHTS against the NCATS CANVASS Library (AID 1347369). Note: series mostly up to about 46 µM. The method, boiled down:
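Cytotoxicity is measured by ATP content: MCF7 cells at 500 per well receive an 11-point compound series and, after 72 hr at 37C, are lysed with CellTiterGlo for luminescence.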

Test [12] in a line: qHTS for ATAD5 Antagonist screened against the NCATS CANVASS Library (AID 1347370).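 Note: HEK293T cells carrying an ATAD5 luciferase reporter co-treated with 10 µM 5-fluorouridine; series mostly up to about 46 µM; nearly all actives have a fitted effect of over 65% in size.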 The method, boiled down: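 Compounds (11-point) co-dosed with 10 µM 5-FUrd for 16 h at 37 °C onto HEK293T-ATAD5 luciferase reporter cells. Viability measured by CellTiter-Fluor fluorescence, then ATAD5 reporter signal by luminescence.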
Test [13] can be described thus: J3T Cancer Cell Toxicity qHTS against the NCATS CANVASS Library (AID 1347371). The method, boiled down: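 Cytotoxicity read as CellTiterGlo ATP luminescence after 72 h incubation (37C, 5% CO2) of J3T canine glioma cells (500/well) with an 11-point compound series.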
Test [14] deals with Nuclear receptor subfamily 1 group I member 3 (Homo sapiens) (UniProt Q14994). Nature of the test: qHTS for Constitutive Androstane Receptor (CAR) Agonist screened against the NCATS CANVASS Library (AID 1347373).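 Note: every well also contained 1.5 µM PK11195 alongside the test compound.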 In short, it runs like this: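 Agonist mode with 1.5uM PK11195 present: compounds for 24hr on HepG2-hCAR-CYP2B6 cells. CellTiter-Fluor fluorescence (ex 405, em 540 nm) gives viability; ONE-Glo luminescence reports CAR activation.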

Test [15] can be described thus: 10-beta competent E. coli microbial cell viability qHTS against the NCATS CANVASS Library (AID 1347376). Note: series mostly up to about 46 µM. The method, boiled down: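 Read-out: BacTiter-Glo ATP luminescence, taken 20 min after reagent addition. Beforehand, 10-beta competent E. coli at 0.2 OD had been incubated overnight at 37C with compounds at 11 concentrations.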
Test [16] is described as follows: qHTS for H2AX Agonists against the NCATS CANVASS Library (AID 1347378).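 Note: phospho-H2AX S139 level in CHO-K1 lysates by TR-FRET emission ratio.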 The method, boiled down:
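Following overnight seeding, CHO-K1 cells are incubated with a concentration series of compound for 3 hr at 37C (final DMSO 0.76%). Cells are then lysed, detection antibodies added, and emission ratio 665/620 nm recorded after 24 hr at room temperature.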

A short description of test [17]: qHTS for Inflammasome Signaling Inhibitors: IL-1-beta AlphaLISA screen against the NCATS CANVASS Library (AID 1347379).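 Note: human THP-1 cells primed with LPS then triggered with ATP.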 The method, boiled down: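 Secreted IL-1B from human THP-1 cells quantified by AlphaLISA 16 hr after compound addition (final up to 57.5 uM). A 1 hr compound pretreatment preceded inflammasome activation with 250 ng/mL LPS plus 1.25 mM ATP (final).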

Test [18] is described as follows: Cytotoxicity qHTS for assessment of Hepg2 cells membrane integrity screened against the NCATS CANVASS Library (AID 1347387). In short, it runs like this:
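Membrane damage quantified as fluorescent LDH-release signal (ex 560, em 590 nm) in HepG2 cells treated 5 hr at 37C. qHTS format, 11 concentrations spanning 0.59 nM - 46 uM final, cells plated at 2000 per well the night before.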

A short description of test [19]: Vero-766 cells viability qHTS against the NCATS CANVASS Library: Counterscreen for Zika virus inhibition assay (AID 1347394). Note: nearly all actives have a fitted effect of over 60% in size. Note: potency is the fitted concentration of half-maximal effect. In short, it runs like this:
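This cytotoxicity counterscreen uses African green monkey Vero 766 cells in the absence of Zika virus. Compounds are incubated with cells for 72 h, and ATP-based luminescence reports viability.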

Test [20] is described as follows: Viability qHTS for inhibitors of the SERCaMP assay screened against the NCATS CANVASS Library (AID 1347400). Note: series mostly up to about 92 µM; nearly all actives have a fitted effect of over 70% in size. In short, it runs like this:
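CellTiter-Glo luminescence measured cytotoxicity after 48 h at 37C of compound treatment (11-point series). Cells were SH-SY5Y-GLuc SERCaMP MJH297 derivatives, seeded at 1000 per well 4 h beforehand.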

Structures are written as SMILES. Values without a mark were called inactive. Records with an inconclusive call do not appear. Active and inactive are the calls of the source. Calls come from the whole dose curve; as a rule, active = well fitted curve in the direction sought with a large enough effect; inconclusive = small, poorly fitted or top-dose-only effect, or another doubt; inactive = no such curve, though single readings can be large; an effect the other way counts as inactive or inconclusive.

Sequence of Nuclear receptor subfamily 1 group I member 3 (Homo sapiens) (Q14994 whole entry, looked up): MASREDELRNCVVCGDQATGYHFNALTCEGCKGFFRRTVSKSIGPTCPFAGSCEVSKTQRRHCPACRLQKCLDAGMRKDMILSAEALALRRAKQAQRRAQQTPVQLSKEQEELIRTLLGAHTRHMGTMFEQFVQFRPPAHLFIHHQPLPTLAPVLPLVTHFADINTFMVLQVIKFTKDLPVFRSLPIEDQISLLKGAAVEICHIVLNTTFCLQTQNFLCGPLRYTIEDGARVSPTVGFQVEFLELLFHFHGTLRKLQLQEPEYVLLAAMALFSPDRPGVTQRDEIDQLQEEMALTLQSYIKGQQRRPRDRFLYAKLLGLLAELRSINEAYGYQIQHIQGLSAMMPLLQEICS
Sequence of Luciferin 4-monooxygenase (Photinus pyralis) (P08659 whole entry, looked up): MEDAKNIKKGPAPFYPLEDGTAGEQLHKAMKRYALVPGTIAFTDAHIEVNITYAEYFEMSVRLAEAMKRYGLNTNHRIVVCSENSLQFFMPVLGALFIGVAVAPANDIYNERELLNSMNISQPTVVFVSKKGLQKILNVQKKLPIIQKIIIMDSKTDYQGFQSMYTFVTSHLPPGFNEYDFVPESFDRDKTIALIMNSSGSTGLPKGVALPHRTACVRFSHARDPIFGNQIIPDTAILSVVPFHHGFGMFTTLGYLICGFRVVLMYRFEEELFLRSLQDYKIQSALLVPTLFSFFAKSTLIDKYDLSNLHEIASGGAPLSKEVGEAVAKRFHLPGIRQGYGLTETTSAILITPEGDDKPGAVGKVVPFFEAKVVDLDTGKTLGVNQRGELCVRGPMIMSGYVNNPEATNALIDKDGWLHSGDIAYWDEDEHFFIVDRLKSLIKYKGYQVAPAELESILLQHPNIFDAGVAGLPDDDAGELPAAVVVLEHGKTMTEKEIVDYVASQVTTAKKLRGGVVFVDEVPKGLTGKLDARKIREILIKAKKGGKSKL

As for `CC(=O)O[C@H]1CC[C@@]2(C)C(CC[C@]3(C)C2CC=C2C4CC(C)(C)CC[C@]4(C)CC[C@]23C)C1(C)C` (stereo partly drawn), the Potency entry in test [1], in test [2], in [3], in test [4], in test [6] and in test [7] was “inactive” in each case. For the same molecule, the Potency result in test [8], in test [9], in test [10], in test [11], in test [12] and in test [13] was “inactive” throughout. Moreover, the Potency entry in test [16], in [17], in test [19] and in test [20] was “inactive” throughout. Also, the outcome in [5], in test [14], in test [15] and in test [18] was inactive.
As to `C=C1C[C@@]23C=CC(=O)[C@@](C)(CCC(=O)Nc4c(O)ccc(C(=O)O)c4O)C2C[C@@H]1CC3O` (stereo partly drawn), the Potency entry in test [1], in test [2], in test [3], in test [4], in [6] and in test [7] was “inactive” in each case. Moreover, the Potency entry in test [8], in [9], in [10], in test [11], in [12] and in test [13] was “inactive” each time. The Potency entry in [16], in [17], in [19] and in test [20] was “inactive” throughout. Besides, the call in test [5], in [14], in [15] and in test [18] was inactive.
`C=C(NC(=O)c1csc(-c2nc3c(cc2O)-c2nc(cs2)C(=O)NC(C(C)O)C(=O)N/C(=C(\C)O)c2nc(cs2)C(=O)NC2c4nc(cs4)C(=O)NC(COC(=O)c4c5c6c(cccc6n4O)COC(=O)[C@@H](OC4C[C@](C)(O)[C@H](N(C)C)[C@H](C)O4)C2OC5)c2nc-3cs2)n1)C(N)=O` (stereo partly drawn): the Potency entry in test [1], in [2], in test [3], in test [4], in test [6] and in test [7] was “inactive” throughout. The Potency entry in test [8], in test [9], in [10], in [11], in test [12] and in test [13] was “inactive” each time. The Potency result in [16], in test [17], in test [19] and in [20] was “inactive” each time. Besides, the molecule was called inactive in [5], in test [14], in [15] and in test [18].
Turning to `CCCCCCC[C@@H](C/C=C/CCC(=O)NCCc1c[nH]c2ccccc12)OC`, the Potency result in test [1], in [2], in test [3], in test [4], in test [6] and in test [7] was “inactive” throughout. Further, the Potency entry in test [8], in test [9], in test [10], in test [11], in test [13] and in [16] was “inactive” throughout. Further, the Potency result in test [17] and in test [20] was “inactive” throughout. In addition, the molecule was called inactive in test [5], in [14] and in [18]. In [19], the Potency is 23.4 µM (active).
